Measurements as given in PubChem BioAssay AID651603 (National Center for Advancing Translational Sciences (NCATS), 2012).
Activity calls are given as the source filed them.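 The calls were made as follows: active = inhibition of at least 50% at 50 µM, meaning an activity change of -50% or lower; inconclusive = inhibition above 30% but under 50% at 50 µM; inactive = inhibition of 30% or less at 50 µM.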

experiment: qHTS Assay for Iinhibitors of HIV-1 Budding by Blocking the Interaction of PTAP/TSG101: Hit Validation in Viral Budding Asaay; details: HeLa pNL4-3 HIV-1 budding, supernatant RT activity, 18 h; at 50 µM (top of the series)
Text: Stages of the HIV-1 replication cycle, specifically virus assembly and release, provide underexploited targets for the development of novel antiviral inhibitors. The late stages of HIV-1 replication are mediated by the Gag precursor protein, Pr55Gag. Expression of Pr55Gag is both necessary and sufficient for the production of virus-like particles from Gag-expressing cells. The Gag protein hijacks key host proteins involved in endocytic machinery of the host cell to promote endosomal processing and viral budding. The budding process requires a direct interaction between a […] (PTAP) motif in the p6 domain of Gag and the cellular endosomal sorting protein known as Tsg101. In this way, the Gag PTAP motif promotes the host cells to recruit viral particles to the plasma membrane where the new viral particles are released, effectively turning the host cells into viral factories. A fluorescence anisotropy assay has been developed to quantitatively measure the PTAP-Tsg101 interaction which can be used to screen for inhibitors of this interaction. In this hit validation assay the readout is the release of reverse transcriptase (RT) activity into the medium of HeLa cells transfected with the full-length HIV-1 molecular clone pNL4-3. RT release from virus-producing cells occurs upon budding of virus from the cell surface. Small molecules that block the PTAP/Tsg101 interaction will reduce RT release. HeLa cells will also be transfected with a luciferase expression vector; compounds that are cytotoxic will reduce luciferase expression. NIH Molecular Libraries Probe Production Network [MLPCN] NIH Chemical Genomics Center [NCGC] MLPCN Grant: 1 R03 MH087464-01A1 PI Name: Dr. Eric Freed, NCI
Virus producing cells were treated with 12.5, 25 & 50 uM of each compound and 18 hr after treatment virus supernatant was collected from the cells. Reverse transcriptase (RT) activity in the virus supernatant is then measured.

Activity change, negative = inhibition, active:
CN1CCc2c(sc(NC(=O)CSc3ccc(F)cc3)c2-c2nc3ccccc3s2)C1 -59.8%
O/C=c1\ccc2cccc3nc(C(F)(F)F)nc1c23 -89.5%
COc1cccc2c1C(=O)c1c(O)c3c(c(O)c1C2=O)CC(O)(C(=O)CO)CC3OC1CC(N(C)C)C(O)C(C)O1 (centres undefined) -84%
COc1cccc(C(=O)c2sc3nc(-c4ccccc4)cc(C(F)(F)F)c3c2N)c1 -91.8%
